Compound activity deposited in PubChem by National Center for Advancing Translational Sciences (NCATS).
Sampled rows, rich in hits. Any-hit rate of the full collection: about 10%.
GPT2 inh: Primary qHTS assay for inhibitors of Glutamate pyruvate transaminase 2 (GPT2); Alanine aminotransferase 2 (Homo sapiens), Q8TD30; Recombinant GPT2, coupled pyruvate oxidase/HRP Amplex Red fluorescence; Potency, µM (series often up to 57.7 µM), inactives show top-dose activity change, negative = inhibition, usual class: inhibitors; 100,000 tested, 0.25% active; AID 1671188, 2021; note: % is set by controls: 0 for no effect and ±100 for the full control effect; nearly all actives have a fitted effect of over 60% in size
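GPT2 10ng/uL, a-KG 250uM, L-Ala 2mM, HEPES pH7.5 + 0.0001% Tween; 30 min RT. Then Amplex mix (PO/HRP/ThPP), 30 min RT dark, fluorescence. AOA 50uM used as positive control.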
hNpr1 antagonist: Natriuretic polypeptide receptor (hNpr1) antagonism - Primary qHTS; Atrial natriuretic peptide receptor 1 (Homo sapiens), P16066; HEK293 hNpr1 GloSensor cGMP, ANP-stimulated luminescence; Potency, µM (titrated, usually from 46.3 µM), for inactives: top-dose activity change, negative = inhibition, usual class: inhibitors; 76,000 tested, 1.6% active; calls by dose curve; note: % is set by controls: 0 for no effect and ±100 for the full control effect; nearly all actives have a fitted effect of over 60% in size
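HEK293 cells stably expressing human Npr1 and cGMP GloSensor pGS-40F, loaded 2 h with 2% GloSensor reagent, given compound 30 min at room temperature. Luminescence read before and 20 min after 0.1 nM hNppA.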
HEK293 tox: Cytotoxic Profiling in HEK 293 Cell Line of Diverse Libraries Using Quantitative High-Throughput Screening; 94,000 tested, 6.6% active; HEK 293 viability, ATP luminescence (CellTiter-Glo), 48-72 h; Potency, µM (doses to about 115 µM), for the others: at the highest dose activity change, negative = cytotoxicity, hits mostly inhibitors; note: % is set by controls: 0 for no effect and ±100 for the full control effect; nearly all actives have a fitted effect of over 60% in size
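Cytotoxicity was scored by loss of ATP-coupled luminescence (CellTiter-Glo) in HEK 293 cells. Compound treatment ran 48 or 72 hr at 37 degree Celsius, 5% CO2, 95% humidity.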
FLuc inh: Firefly luciferase inhibition profiling of diverse chemical library using quantitative high-throughput screening; Potency, µM (top dose mostly 115 µM), usual class: inhibitors; 76,000 tested, 2.5% active; purified P. pyralis luciferase, luminescence, biochemical; note: % is set by controls: 0 for no effect and ±100 for the full control effect; nearly all actives have a fitted effect of over 65% in size
Target sequence (P08659 whole entry, looked up): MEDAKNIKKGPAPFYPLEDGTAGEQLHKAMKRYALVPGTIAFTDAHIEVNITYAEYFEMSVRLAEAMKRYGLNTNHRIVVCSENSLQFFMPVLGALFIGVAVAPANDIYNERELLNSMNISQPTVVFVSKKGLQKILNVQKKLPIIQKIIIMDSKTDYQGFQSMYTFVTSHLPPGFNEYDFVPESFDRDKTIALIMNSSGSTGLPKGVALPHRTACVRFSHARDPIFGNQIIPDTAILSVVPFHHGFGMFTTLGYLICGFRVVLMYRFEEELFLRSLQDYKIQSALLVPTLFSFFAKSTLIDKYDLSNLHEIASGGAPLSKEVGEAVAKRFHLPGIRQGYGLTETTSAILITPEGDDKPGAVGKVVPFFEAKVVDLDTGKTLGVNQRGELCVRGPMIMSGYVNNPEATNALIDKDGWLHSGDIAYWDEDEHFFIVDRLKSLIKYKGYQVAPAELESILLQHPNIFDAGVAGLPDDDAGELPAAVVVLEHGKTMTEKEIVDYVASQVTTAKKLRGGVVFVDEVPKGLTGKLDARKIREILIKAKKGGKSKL
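FLuc 10nM, D-luciferin 10uM, ATP 10uM, Mg acetate 10mM, Tris acetate pH 7.5, Tween/BSA; cpd qHTS; enzyme added last; CCD luminescence.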
3T3 cytotox: Cytotoxic Profiling in NIH 3T3 Cell Line of Diverse Libraries Using Quantitative High-Throughput Screening; AID 1345082, 2018; 94,000 tested, 4.3% active; Potency, µM (doses to about 96.7 µM), for the others: top-dose activity change, negative = cytotoxicity, usual class: inhibitors; NIH 3T3 viability, CellTiter-Glo ATP luminescence, 48-72 h; note: % is set by controls: 0 for no effect and ±100 for the full control effect; nearly all actives have a fitted effect of over 55% in size
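ATP-dependent luminescence (CellTiter-Glo) served as the viability signal for NIH 3T3 cells treated with compound for 48 or 72 hr at 37 °C.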
NPR1 antag cnf: Natriuretic polypeptide receptor (hNpr1) antagonism - Confirmation | Potency, µM (titrated, usually from 57.6 µM), for the others: at the highest dose activity change, negative = inhibition, most hits filed as inhibitors | 1,400 tested, 76% active | AID 1347044, 2019 | HEK293 hNpr1 cGMP GloSensor luminescence, ANP-stimulated | shares compounds with hNpr1 antagonist; calls by dose curve; note: nearly all actives have a fitted effect of over 70% in size
Npr2 selectivity: Natriuretic polypeptide receptor (hNpr2) antagonism - Subtype selectivity assay. HEK293 hNpr2 GloSensor cGMP luminescence, CNP-stimulated. shares compounds with hNpr1 antagonist. Potency, µM (series often up to 57.6 µM), for inactives: at the top dose activity change, negative = inhibition, actives largely listed as inhibitors. 1,400 tested, 67% active; calls by dose curve; note: nearly all actives have a fitted effect of over 70% in size
FLuc inh counter: Natriuretic polypeptide receptor (hNpr1) antagonism - Confirmation firefly luciferase (FLuc) inhibition counterscreen; shares compounds with hNpr1 antagonist; purified FLuc enzyme, luminescence, Km substrate; Potency, µM (top dose mostly 57.6 µM), for inactives: at the highest dose activity change, negative = inhibition, most hits filed as inhibitors; 1,400 tested, 0.7% active; note: 0% is about no effect
GloSensor ctrl: Natriuretic polypeptide receptor (hNpr1) antagonism - Counterscreen GloSensor control cell line | HEK293 GloSensor cGMP, SNP-stimulated, luminescence | AID 1347051, 2019 | shares compounds with hNpr1 antagonist | 1,400 tested, 69% active | Potency, µM (top dose mostly 57.6 µM), for the others: at the top dose activity change, negative = inhibition, usual class: inhibitors; calls by dose curve; note: % is set by controls: 0 for no effect and ±100 for the full control effect; nearly all actives have a fitted effect of over 70% in size
Starred values were filed as active, the others as inactive; i = inactive; ? = inconclusive; nt = no result shown; [ ] = dose if it differs, or a comment. Unless noted, calls come from the whole dose curve; as a rule, active = well fitted curve in the direction sought with a large enough effect; inconclusive = small, poorly fitted or top-dose-only effect, or another doubt; inactive = no such curve, though single readings can be large; an effect the other way counts as inactive or inconclusive. Potency is the fitted concentration of half-maximal effect.

SMILES	GPT2 inh	hNpr1 antagonist	HEK293 tox	FLuc inh	3T3 cytotox	NPR1 antag cnf	Npr2 selectivity	FLuc inh counter	GloSensor ctrl
COc1ccc2[nH]c(C[C@@H]3C[C@@H](C(C)C)[C@H](CN)C=C3C)nc2n1	-5%[88.5 µM]	?	?	i	?	nt	nt	nt	nt
CN1CCN(c2ccc(-c3cn(C)c(=O)n4cc(COc5ccnn5C)nc34)cn2)CC1	?	-10%[70.6 µM]	?	i	?	nt	nt	nt	nt
COCC1(C(=O)N2CCN(C)C3(CCNC(=O)CC3)C2)CC1 (centres undefined)	i	-2%	-6%	i	4%	nt	nt	nt	nt
COc1ccc(C)cc1C(=O)N1CCc2onc(-c3ccccc3F)c2C1	-2%	14µM*	28µM*	i	-29%	24µM*	22µM*	-1%	22µM*
Cn1nccc1C(=O)N1CCC2(CC1)OCCN(Cc1ccccc1F)C2=O	-10%[88.5 µM]	32µM*	?	i	-20%[138 µM]	35µM*	31µM*	0%[86.2 µM]	31µM*
N#Cc1ccc(CN2CCC3(CC2)CC(c2cccnc2)=NO3)cc1	i	22µM*	79µM*	i	-20%[138 µM]	20µM*	22µM*	1%[86.2 µM]	18µM*
CC1=C(C(=O)Nc2ccccc2)C(c2cccc(C)c2)N2C(CC(=O)NC3CC3)=CSC2=N1 (centres undefined)	i	?	?	i	?	?	?	-2%	?
N#Cc1cccc(-c2ccnc(N[C@H]3CO[C@H]4[C@@H]3OC[C@H]4OC(=O)Nc3ccc(Oc4ccccc4)cc3)n2)c1	-4%	?	?	i	?	?	-25%	-2%	?
CCOc1ccccc1C1NC(=O)N(CC(=O)Nc2cccc(C(F)(F)F)c2)C2=C1C(=O)OC2 (centres undefined)	i	?	?	i	45µM*	?	-27%	-9%	?
CC(C)(C)CC(=O)Nc1nc2c(s1)C[C@@H]1[C@](C)(CO)[C@H](O)CC[C@@]1(C)[C@@H]2CC(=O)Nc1cccc(O)c1	3%	-8%	?	i	?	nt	nt	nt	nt
O=C(NC1CCN(Cc2ccc(-c3ccsc3)cc2)C1)C1CC1 (centres undefined)	-2%[88.5 µM]	nt	?	nt	?	nt	nt	nt	nt
CN(C)Cc1cn2c(=O)n(C)cc(-c3ccccc3Oc3ccccc3)c2n1	-15%[88.5 µM]	-2%[70.6 µM]	?	i	?	nt	nt	nt	nt
N#Cc1ccc(S(=O)(=O)N2CCC(C3CCNC3)CC2)cc1 (centres undefined)	i	0%	-31%	i	-19%	nt	nt	nt	nt
COc1cccc(S(=O)(=O)N2CCC3(CC2)CC(N(C)Cc2ccccc2)CCO3)c1 (centres undefined)	i	?	?	i	?	?	?	3%	?
